Screening data deposited in PubChem by National Center for Advancing Translational Sciences (NCATS).
Rows were chosen to be rich in hits. Some 6.2% of all compounds tested hit in one or more screens of this group.
HT1080-NT tox – kills 2HG-producing HT-1080-NT fibrosarcoma cells | HT-1080-NT fibrosarcoma viability, CellTiter-Glo ATP luminescence, 48 h | Potency, µM (titrated, usually from 46.1 µM), for the others: at the top dose activity, negative = less viability, actives largely listed as cytotoxic | 360,000 tested, 1.6% active;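 further: NT is the 2HG producing partner of a matched IDH1 knockdown line; 0% = DMSO-treated cells and -100% = media-only wells without cells; nearly all actives have a fitted effect of over 55% in size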
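Viability of the 2HG-overproducing fibrosarcoma line after 48 hours of compound exposure at 37 degrees C was determined by luminescence with CellTiter-Glo, and concentration-effect curves were then fitted and categorized.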
KB-V1 MDR tox – kills drug-selected multidrug resistant KB-V1 cells | KB-V1 MDR cells viability, CellTiter-Glo, 72 h | Potency, µM (highest dose often 46.1 µM), usual class: cytotoxic | 400,000 tested, 3.4% active | AID 1347076; further: on the % scale 0 is the no-effect control and ±100 the full control effect; nearly all actives have a fitted effect of over 60% in size
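Following 72 h at 37 degrees C with compound, KB-V1 cell viability was read by CellTiter-Glo luminescence, medium being phenol-red-free DMEM plus 10% FBS; concentration-response parameters came from normalized, curve-fitted qHTS data.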
HT1080 IDH1KD tx – kills HT-1080 cells with IDH1 knockdown. 360,000 tested, 2% active. Potency, µM (series often up to 46.1 µM), inactives show top-dose activity, negative = toxicity, usual class: cytotoxic. HT-1080 IDH1 knockdown viability, ATP luminescence, 48 h;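 further: 0% = DMSO wells and -100% = cell-free medium wells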
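Cytotoxicity counter-line: IDH1KD HT-1080, 48 h, CellTiter-Glo. Curves classed by r2, magnitude and activity.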
KB-3-1 cytotox – KB-3-1 parental cell cytotoxicity | KB-3-1 viability, CellTiter-Glo ATP luminescence, 72 h | AID 1347075 | Potency, µM (highest dose often 46.1 µM), most hits filed as cytotoxic | 400,000 tested, 1.4% active; further: on the % scale 0 is the no-effect control and ±100 the full control effect; nearly all actives have a fitted effect of over 60% in size
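Cytotoxicity measured as CellTiter-Glo luminescence after 72 h at 37 C. Compound titrations were pinned onto drug-naive KB-3-1 parental adenocarcinoma cells grown in DMEM with 10% FBS, and normalized data fitted to concentration-response curves.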
ATXN2 expr inh – inhibitors of ATXN2 expression; AID 1745845; 360,000 tested, 0.72% active; HEK-293 ATXN2-luciferase reporter, luminescence, 24 h; Potency, µM (top dose mostly 57 µM), for inactives: top-dose activity change, negative = inhibition, hits mostly inhibitors; further: on the % scale 0 is the no-effect control and ±100 the full control effect; nearly all actives have a fitted effect of over 55% in size
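qHTS (up to 57 uM final) was run with 24 h compound exposure of reporter cells at 37 °C. Each well was multiplexed: SteadyGlo luminescence measured ATXN2-luciferase expression after a fluorogenic Gly-Phe-AFC viability readout (25 uM final).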
ATXN viability – cell viability loss in ATXN counter-screen; S2 cells (HEK-293 line with an ATXN2-luciferase reporter) viability, CellTiter-Fluor protease fluorescence, 24 h; 400,000 tested, 0.49% active; AID 651635; Potency, µM (highest dose often 56.7 µM), most hits filed as cytotoxic; further: nearly all actives have a fitted effect of over 40% in size
The depositor's hits bear a star; ! = a repeat was not active; [ ] = another dose, or the depositor's remark. The call rests on the fitted dose curve; in most records, active means well fitted curve in the direction sought with a large enough effect; inconclusive means small, poorly fitted or top-dose-only effect, or another doubt; inactive means no such curve, though single readings can be large; an effect the other way counts as inactive or inconclusive. Potency means the concentration at half of the fitted maximal effect.

`Cc1nc(N)nc(N)c1-c1ccc([N+](=O)[O-])cc1` gave HT1080-NT tox -2%, KB-V1 MDR tox inactive, HT1080 IDH1KD tx 10µM*, KB-3-1 cytotox inactive, ATXN2 expr inh 1% and ATXN viability inactive.
Cc1nc2n(c(=O)c1CCN1CCC(c3noc4cc(F)ccc34)CC1)CCC[C@H]2O was read as KB-V1 MDR tox inactive, KB-3-1 cytotox inactive, ATXN2 expr inh -11%[25.6 µM] and ATXN viability inactive.
COc1cccc(-c2ncn(CCc3ccccc3OC)c2C(C)C)c1 was read as HT1080-NT tox 13µM*, KB-V1 MDR tox 12µM*, HT1080 IDH1KD tx 15µM*, KB-3-1 cytotox inconclusive, ATXN2 expr inh inconclusive and ATXN viability 11µM*.
Screening O=C(Nc1cc(C(F)(F)F)ccc1Cl)c1ccncc1 returned HT1080-NT tox inconclusive, KB-V1 MDR tox inactive, HT1080 IDH1KD tx 1%, KB-3-1 cytotox inactive, ATXN2 expr inh -7% and ATXN viability inactive.
COc1ccc(-n2c(COc3cccc4ccccc34)nnc2SCC#N)cc1 was read as HT1080-NT tox inconclusive, KB-V1 MDR tox inactive, HT1080 IDH1KD tx inconclusive, KB-3-1 cytotox inconclusive, ATXN2 expr inh -13% and ATXN viability inactive.
`Cc1sc(NC(=O)c2ccco2)c(C(c2cccnc2)N2CCC(C)CC2)c1C` (centres undefined) gave HT1080-NT tox 21µM*, KB-V1 MDR tox inconclusive, HT1080 IDH1KD tx 4.6µM*, KB-3-1 cytotox 18µM*, ATXN2 expr inh inconclusive and ATXN viability inconclusive.
For CC(=O)c1c(C)[nH]c(C(=O)N2CCN(c3cc(Cl)ccc3C)CC2)c1C the results were HT1080-NT tox 16µM*, KB-V1 MDR tox inactive, HT1080 IDH1KD tx 23µM*, KB-3-1 cytotox 4.6µM*, ATXN2 expr inh 27% and ATXN viability inactive.
For CN(Cc1ccccn1)Cc1nc(Cc2ccccc2Cl)no1 the results were HT1080-NT tox 3%, KB-V1 MDR tox inactive, HT1080 IDH1KD tx 8%, KB-3-1 cytotox inactive and ATXN viability inconclusive.
Screening COc1ccc(/C=N/NC(=O)c2nc(-c3ccccc3)cc(-c3ccccc3)n2)cc1O returned HT1080-NT tox inconclusive, KB-V1 MDR tox 16µM*, HT1080 IDH1KD tx inconclusive, KB-3-1 cytotox inconclusive, ATXN2 expr inh 1% and ATXN viability inactive.
For COc1ccc(-c2coc3c(C(=O)NCc4ccc(F)c(F)c4)cccc23)c(C)c1 the results were HT1080-NT tox 13µM*, KB-V1 MDR tox inconclusive, HT1080 IDH1KD tx 13µM*, KB-3-1 cytotox inactive, ATXN2 expr inh -16% and ATXN viability inactive.
`CCc1ccc(S(=O)(=O)/N=C2\C=C(Nc3ccc(O)cc3)C(=O)c3ccccc32)cc1` gave HT1080-NT tox 2.9µM*, KB-V1 MDR tox inconclusive, HT1080 IDH1KD tx 2.9µM*, KB-3-1 cytotox 2.9µM*, ATXN2 expr inh 3.5µM* and ATXN viability 7.1µM*.
For CCC(C)NCCOCCOc1ccc(Cl)cc1Br (centres undefined) the results were HT1080-NT tox 21µM*, KB-V1 MDR tox inactive, HT1080 IDH1KD tx inconclusive, KB-3-1 cytotox inactive, ATXN2 expr inh -28% and ATXN viability inactive.
Screening Cc1ccc(-n2ncc3c(NCc4ccc5c(c4)OCO5)ncnc32)c(C)c1 returned HT1080-NT tox -14%, KB-V1 MDR tox 4.1µM*, HT1080 IDH1KD tx -28%, KB-3-1 cytotox inconclusive, ATXN2 expr inh -14% and ATXN viability inactive.
Screening CC(C)(CC(=O)NCc1ccc(Cl)cc1Cl)CC1=NS(=O)(=O)c2ccccc2N1 returned KB-V1 MDR tox inconclusive, KB-3-1 cytotox inconclusive, ATXN2 expr inh 25µM* and ATXN viability inactive.
Screening O=C(/C=C/c1cccc2ccccc12)c1ccncc1 returned HT1080-NT tox inconclusive, KB-V1 MDR tox 2.6µM*, HT1080 IDH1KD tx inconclusive, KB-3-1 cytotox 2.9µM*, ATXN2 expr inh inconclusive and ATXN viability inactive.
`CCOc1ccc(-c2cc(-c3nc(-c4cc(OC)c(OC)c(OC)c4)no3)[nH]n2)cc1Cl` gave KB-V1 MDR tox inactive and KB-3-1 cytotox inactive.
For CCOC(=O)c1c(C)oc2ncnc(Nc3ccc(OC)c(OC)c3)c12 the results were KB-V1 MDR tox inactive, KB-3-1 cytotox inactive, ATXN2 expr inh -4% and ATXN viability inactive.
CC1CCCN(CCCOc2ccc(Br)cc2Cl)C1 (centres undefined) was read as HT1080-NT tox 16µM*, KB-V1 MDR tox inconclusive, HT1080 IDH1KD tx 21µM*, KB-3-1 cytotox inactive, ATXN2 expr inh -6% and ATXN viability inactive.
Screening CCC1CN(C(=O)Nc2ccccc2C(F)(F)F)c2ccccc2S1 (centres undefined) returned KB-V1 MDR tox inactive and KB-3-1 cytotox inactive.
Cc1cc([N+](=O)[O-])ccc1NCc1cccc2ccccc12 was read as HT1080-NT tox inconclusive, KB-V1 MDR tox 13µM*, HT1080 IDH1KD tx -1%, KB-3-1 cytotox inactive, ATXN2 expr inh -2% and ATXN viability inactive.
CCCN1CCN(C(=O)Nc2ccc(C(=O)OCC)cc2)CC1 was read as HT1080-NT tox 6%, KB-V1 MDR tox inconclusive, HT1080 IDH1KD tx 2%, KB-3-1 cytotox inactive, ATXN2 expr inh 21% and ATXN viability inactive.
`CC(C)CCC(CCNCc1ccccn1)c1ccc(Cl)cc1` (centres undefined) gave HT1080-NT tox inconclusive, KB-V1 MDR tox 10µM*, HT1080 IDH1KD tx inconclusive, KB-3-1 cytotox inconclusive, ATXN2 expr inh -37% and ATXN viability inactive.
Screening CCC1=NN(C(=O)c2ccc(Br)cc2)C(O)(c2ccc(C)cc2)C1 (centres undefined) returned HT1080-NT tox -18%, KB-V1 MDR tox inactive, HT1080 IDH1KD tx -15%, KB-3-1 cytotox inactive, ATXN2 expr inh -11% and ATXN viability inactive.
CCc1ccc(CNC(=O)c2ccc(NC(=O)N3CC(C)Sc4ccccc43)cc2)cc1 (centres undefined) was read as KB-V1 MDR tox inactive, KB-3-1 cytotox inactive, ATXN2 expr inh 7% and ATXN viability inactive.
For Cc1ccc2c(c1)nnn2C1CCN(CC(=O)N(c2ccccc2)c2ccccc2)CC1 the results were HT1080-NT tox -24%, KB-V1 MDR tox 9.2µM*, HT1080 IDH1KD tx -4%, KB-3-1 cytotox inconclusive and ATXN viability inconclusive.
Screening COc1cc(N(C)C)c(OC)cc1/C=C/c1ccnc2ccccc12 returned KB-V1 MDR tox inactive and KB-3-1 cytotox inactive.
Screening COC(=O)/C(=C\c1ccc(O)cc1)c1nc2ccccc2[nH]1 returned HT1080-NT tox 9%, KB-V1 MDR tox inactive, HT1080 IDH1KD tx 0%, KB-3-1 cytotox inactive and ATXN viability inactive.
For CCn1ccnc1CN(C)Cc1cn(-c2ccc(C)cc2)nc1-c1cccc(C)c1 the results were HT1080-NT tox inconclusive, KB-V1 MDR tox inactive, HT1080 IDH1KD tx 26µM*, KB-3-1 cytotox inactive and ATXN viability inactive.
